# Reference: paper PMC7862700, “An all-to-all approach to the identification of sequence-specific readers for epigenetic DNA modifications on cytosine”
# Key:
# Test in all cases: DAPPL (digital affinity profiling via proximity ligation, sequencing); 10 mM Tris-HCl pH 7.5, 50 mM NaCl, 1 mM DTT, 4% glycerol, room temperature, 30 min; GST-TFs on glutathione beads, 16-mer random dsDNA library, 0.1% formaldehyde crosslink after washing; high values mean tight binding
# Conditions in all cases: protein: recombinant; tags: N-terminal GST; dsDNA, one strand shown
# ETV2 = target: T1, ETV2 (Homo sapiens, UniProt O00321 1-342)
# T1 sequence: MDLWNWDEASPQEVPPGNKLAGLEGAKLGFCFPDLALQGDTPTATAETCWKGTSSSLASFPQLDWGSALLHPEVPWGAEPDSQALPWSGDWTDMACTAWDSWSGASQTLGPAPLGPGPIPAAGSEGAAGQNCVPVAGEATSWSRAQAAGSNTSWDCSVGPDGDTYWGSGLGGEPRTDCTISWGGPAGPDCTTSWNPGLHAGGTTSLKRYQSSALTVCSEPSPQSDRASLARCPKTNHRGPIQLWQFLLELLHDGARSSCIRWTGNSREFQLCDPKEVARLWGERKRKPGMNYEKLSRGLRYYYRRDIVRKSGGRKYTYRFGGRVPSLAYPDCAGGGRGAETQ
# In short: (§1)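 Sequencing on an Illumina NextSeq500 followed washing, crosslinking with 0.1% formaldehyde, proximity ligation (BsaI/T4 ligase, 1 h, 37 °C) and PCR amplification of pools that had been incubated for 30 min at room temperature with 200 nmole of a random double-stranded 16-mer DNA library in Tris/NaCl/DTT/glycerol buffer. Each pool held DNA-barcoded human transcription factors, expressed in yeast as GST fusions and captured on glutathione beads, plus a tag-only sample. Binding signal is a hexamer's read frequency for a factor divided by its frequency in the tag-only sample.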
# ELF3 = target: T2, ELF3 (Homo sapiens, UniProt P78545 1-371)
# T2 sequence: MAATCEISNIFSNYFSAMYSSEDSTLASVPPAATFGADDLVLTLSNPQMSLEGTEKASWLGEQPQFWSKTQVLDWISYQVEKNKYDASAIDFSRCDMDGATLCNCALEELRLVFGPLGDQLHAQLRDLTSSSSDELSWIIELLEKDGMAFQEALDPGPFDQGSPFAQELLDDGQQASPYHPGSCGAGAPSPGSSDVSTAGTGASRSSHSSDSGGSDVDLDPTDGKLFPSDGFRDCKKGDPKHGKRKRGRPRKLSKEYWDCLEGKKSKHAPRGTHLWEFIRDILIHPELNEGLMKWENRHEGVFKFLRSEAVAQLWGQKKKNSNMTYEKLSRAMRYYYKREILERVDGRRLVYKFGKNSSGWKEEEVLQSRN
# In short: as §1
# ETV1 = ETV1 (Homo sapiens, UniProt P50549 1-477)
# Chain of ETV1 (P50549 whole entry): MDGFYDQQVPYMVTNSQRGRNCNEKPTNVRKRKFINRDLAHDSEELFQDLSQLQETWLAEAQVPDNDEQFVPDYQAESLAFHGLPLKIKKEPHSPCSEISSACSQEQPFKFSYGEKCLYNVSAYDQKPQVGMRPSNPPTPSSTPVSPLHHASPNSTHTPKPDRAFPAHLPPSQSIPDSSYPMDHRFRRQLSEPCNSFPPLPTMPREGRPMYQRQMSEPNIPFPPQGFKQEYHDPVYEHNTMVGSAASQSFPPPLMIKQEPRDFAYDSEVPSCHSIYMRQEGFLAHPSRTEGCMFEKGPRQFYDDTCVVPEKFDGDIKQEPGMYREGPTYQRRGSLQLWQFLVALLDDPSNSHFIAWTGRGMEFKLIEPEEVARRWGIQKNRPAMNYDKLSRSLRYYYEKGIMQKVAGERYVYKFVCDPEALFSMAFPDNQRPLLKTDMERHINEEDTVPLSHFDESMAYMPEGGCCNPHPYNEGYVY
# In short: as §1
# ERF = target: T3, ERF (Homo sapiens, UniProt P50548 1-548)
# T3 sequence: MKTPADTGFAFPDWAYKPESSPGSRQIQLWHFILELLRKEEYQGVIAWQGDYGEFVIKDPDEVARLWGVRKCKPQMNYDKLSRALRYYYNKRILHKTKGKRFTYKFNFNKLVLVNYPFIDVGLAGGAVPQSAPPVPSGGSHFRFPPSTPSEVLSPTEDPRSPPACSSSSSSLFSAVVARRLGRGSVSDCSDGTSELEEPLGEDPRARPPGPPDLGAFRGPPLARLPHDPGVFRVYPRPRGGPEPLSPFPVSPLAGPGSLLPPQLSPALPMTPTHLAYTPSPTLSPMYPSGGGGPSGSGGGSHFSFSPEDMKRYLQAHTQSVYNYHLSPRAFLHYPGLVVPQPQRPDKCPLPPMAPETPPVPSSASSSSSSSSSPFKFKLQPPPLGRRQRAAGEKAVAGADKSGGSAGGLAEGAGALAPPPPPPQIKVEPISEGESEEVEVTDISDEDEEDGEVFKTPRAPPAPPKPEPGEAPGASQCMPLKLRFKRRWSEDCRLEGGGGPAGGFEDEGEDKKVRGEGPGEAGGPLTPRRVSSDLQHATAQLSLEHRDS
# In short: as §1
# ETV3L = target: T4, ETV3L (Homo sapiens, UniProt Q6ZN32 1-361)
# T4 sequence: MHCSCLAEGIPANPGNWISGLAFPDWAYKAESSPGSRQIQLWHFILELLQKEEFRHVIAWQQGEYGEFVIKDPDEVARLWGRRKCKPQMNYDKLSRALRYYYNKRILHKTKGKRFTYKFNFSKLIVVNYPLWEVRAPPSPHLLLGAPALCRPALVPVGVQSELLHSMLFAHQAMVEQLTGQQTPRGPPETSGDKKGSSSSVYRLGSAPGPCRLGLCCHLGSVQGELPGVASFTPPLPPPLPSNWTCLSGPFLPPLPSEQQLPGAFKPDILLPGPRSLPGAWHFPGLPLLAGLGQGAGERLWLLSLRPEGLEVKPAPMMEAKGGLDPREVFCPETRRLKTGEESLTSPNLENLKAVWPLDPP
# In short: as §1
# ETS2 = target: T5, ETS2 (Homo sapiens, UniProt P15036 1-469)
# T5 sequence: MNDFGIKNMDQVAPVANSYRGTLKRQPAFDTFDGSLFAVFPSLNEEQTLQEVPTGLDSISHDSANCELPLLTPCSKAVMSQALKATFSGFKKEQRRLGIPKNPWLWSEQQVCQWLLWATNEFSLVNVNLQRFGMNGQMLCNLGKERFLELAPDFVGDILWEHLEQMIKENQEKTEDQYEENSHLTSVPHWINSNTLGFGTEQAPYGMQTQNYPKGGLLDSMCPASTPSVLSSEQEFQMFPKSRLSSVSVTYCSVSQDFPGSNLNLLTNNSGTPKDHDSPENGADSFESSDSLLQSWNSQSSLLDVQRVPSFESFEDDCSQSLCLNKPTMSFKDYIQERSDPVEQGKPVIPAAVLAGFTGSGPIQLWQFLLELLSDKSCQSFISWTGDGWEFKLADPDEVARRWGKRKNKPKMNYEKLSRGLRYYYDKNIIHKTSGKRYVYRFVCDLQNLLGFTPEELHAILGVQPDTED
# In short: as §1
# SPDEF = target: T6, SPDEF (Homo sapiens, UniProt O95238 1-335)
# T6 sequence: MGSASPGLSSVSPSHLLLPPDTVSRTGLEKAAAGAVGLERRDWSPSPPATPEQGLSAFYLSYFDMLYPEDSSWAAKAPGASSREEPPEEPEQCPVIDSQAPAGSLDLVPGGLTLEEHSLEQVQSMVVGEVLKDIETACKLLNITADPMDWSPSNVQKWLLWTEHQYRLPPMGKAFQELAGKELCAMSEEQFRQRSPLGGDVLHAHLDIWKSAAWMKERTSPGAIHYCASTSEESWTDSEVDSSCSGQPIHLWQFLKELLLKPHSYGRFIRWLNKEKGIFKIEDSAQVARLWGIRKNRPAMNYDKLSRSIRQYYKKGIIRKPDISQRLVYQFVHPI
# In short: as §1
# ETV7 = target: T7, ETV7 (Homo sapiens, UniProt Q9Y603 1-341)
# T7 sequence: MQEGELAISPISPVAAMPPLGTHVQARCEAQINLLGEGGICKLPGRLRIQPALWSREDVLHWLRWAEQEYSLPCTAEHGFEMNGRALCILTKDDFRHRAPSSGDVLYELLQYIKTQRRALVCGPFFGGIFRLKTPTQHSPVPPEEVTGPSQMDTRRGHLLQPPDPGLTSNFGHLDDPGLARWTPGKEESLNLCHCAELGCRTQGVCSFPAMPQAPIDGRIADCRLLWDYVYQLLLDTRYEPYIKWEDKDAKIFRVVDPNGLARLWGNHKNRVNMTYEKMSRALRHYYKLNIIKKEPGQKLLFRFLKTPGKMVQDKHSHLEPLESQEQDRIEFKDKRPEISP
# In short: as §1
# ETV3 = target: T8, ETV3 (Homo sapiens, UniProt P41162-2 1-143)
# T8 sequence: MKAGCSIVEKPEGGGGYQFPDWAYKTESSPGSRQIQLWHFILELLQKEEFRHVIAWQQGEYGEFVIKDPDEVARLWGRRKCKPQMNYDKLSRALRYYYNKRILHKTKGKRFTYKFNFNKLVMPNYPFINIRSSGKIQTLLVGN
# In short: as §1
# ETV6 = ETV6 (Homo sapiens, UniProt P41212 1-452)
# Chain of ETV6 (P41212 whole entry): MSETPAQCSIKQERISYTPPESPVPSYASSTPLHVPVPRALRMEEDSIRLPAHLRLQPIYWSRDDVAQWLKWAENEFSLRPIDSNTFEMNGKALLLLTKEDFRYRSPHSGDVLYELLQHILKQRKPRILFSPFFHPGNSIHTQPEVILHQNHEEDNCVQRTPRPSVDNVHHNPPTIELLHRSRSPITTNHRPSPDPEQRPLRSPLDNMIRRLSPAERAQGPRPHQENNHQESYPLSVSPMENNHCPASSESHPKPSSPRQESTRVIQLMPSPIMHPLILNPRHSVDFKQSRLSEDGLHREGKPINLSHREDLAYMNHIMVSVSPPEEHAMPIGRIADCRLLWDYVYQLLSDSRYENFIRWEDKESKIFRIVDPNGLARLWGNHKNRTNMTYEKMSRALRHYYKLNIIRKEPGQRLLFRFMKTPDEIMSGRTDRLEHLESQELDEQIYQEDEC
# In short: as §1
sequence,measurement,setting,value
CCAACC,binding signal,ETV2,"1.08 fold enrichment (6-mer frequency, TF over GST control)"
same,binding signal,ELF3,"1.08 fold enrichment (6-mer frequency, TF over GST control)"
same,binding signal,ETV1,"1.04 fold enrichment (6-mer frequency, TF over GST control)"
same,binding signal,ERF,"1.14 fold enrichment (6-mer frequency, TF over GST control)"
same,binding signal,ETV3L,"1.09 fold enrichment (6-mer frequency, TF over GST control)"
same,binding signal,ETS2,"1.18 fold enrichment (6-mer frequency, TF over GST control)"
same,binding signal,SPDEF,"1.11 fold enrichment (6-mer frequency, TF over GST control)"
same,binding signal,ETV7,"1.07 fold enrichment (6-mer frequency, TF over GST control)"
same,binding signal,ETV3,"1.11 fold enrichment (6-mer frequency, TF over GST control)"
same,binding signal,ETV6,"1.08 fold enrichment (6-mer frequency, TF over GST control)"
